# From PubChem
# CHX counter: Cycloheximide Counterscreen for Small Molecule Inhibitors of Shiga Toxin; max response, %; AID 2314, 2010; cell reporter, cycloheximide protein synthesis inhibition counterscreen; actives 12% (n = 300,000); in the data active means max response mostly above about 13%, no sharp cut-off; inactive means mostly below about 14%; further: read at 38.3 µM for the half of the compounds with a filed dose; 0% is about no effect
# Shiga toxin inh: A qHTS for Small Molecule Inhibitors of Shiga Toxin; actives 9.2% (n = 290,000); Vero cells, Shiga toxin protein synthesis inhibition reporter; inhibition, % at 38.7 µM; in the data active means inhibition mostly above about 28%, no sharp cut-off; inactive means mostly below about 43%; further: 0% is about no effect
# Pf growth 48h: Primary qHTS for delayed death inhibitors of the malarial parasite plastid, 48 hour incubation | P. falciparum luciferase growth in erythrocytes, 48 h | Potency, µM (top dose mostly 28.7 µM), inactives show at the highest dose activity change, negative = inhibition, actives largely listed as inhibitors | actives 5.9% (n = 310,000) | AID 504832, 2011; further: potency means the concentration at half of the fitted maximal effect; on the % scale 0 is the no-effect control and ±100 the full control effect
#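 A one-generation exposure of luciferase-tagged malaria parasites in RPMI 1640/Albumax erythrocyte culture, 37 C and 5% CO2. Inhibition is inferred from decreased luminescence after adding detection reagent.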
# AMA1-RON2 inh: qHTS for Inhibitors of AMA1-RON; Towards Development of Antimalarial Drug Lead: Primary Screen | Plasmodium falciparum AMA1 (3D7) - RON2 peptide interaction | AlphaScreen AMA1-biotinylated RON2 peptide binding | Potency, µM (doses to about 58.2 µM), for the others: top-dose activity change, negative = inhibition, hits mostly inhibitors | actives 0.2% (n = 360,000);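 further: potency means the concentration at half of the fitted maximal effect; 0% = vehicle wells and -100% = peptide control; nearly all actives have a fitted effect of over 45% in size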
#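 AMA1 (3D7) with his tag at 25 nM final met compounds first, then biotinylated RON2 peptide at 25 nM; detection used donor plus acceptor beads, 10 µg/mL apiece, read by AlphaScreen after 30 min at room temperature.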
# Pf growth 96h: Primary qHTS for delayed death inhibitors of the malarial parasite plastid, 96 hour incubation. actives 6.9% (n = 320,000). P. falciparum luciferase reporter growth, 96 h. Potency, µM (doses to about 28.7 µM), for inactives: at the top dose activity change, negative = inhibition, hits mostly inhibitors; further: potency means the concentration at half of the fitted maximal effect; on the % scale 0 is the no-effect control and ±100 the full control effect
#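 Cell-based qHTS: luciferase-tagged P. falciparum in erythrocytes (2% hematocrit, 0.05% parasitemia final) incubated with compounds for 96 hours, 37 C, 5% CO2; luciferase detection reagent then added and luminescence measured.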
# HCV inhibitor: qHTS Assay for Inhibitors of Hepatitis C Virus (HCV). actives 3.4% (n = 340,000). Potency, µM (highest dose often 41.8 µM), for inactives: top-dose activity change, negative = inhibition, most hits filed as inhibitors. Huh7.5.1 HCVcc-Cre infection, luciferase reporter, 44 h. AID 651820, 2012; further: potency means the concentration at half of the fitted maximal effect; on the % scale 0 is the no-effect control and ±100 the full control effect
#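 HCVcc-Cre virus at an moi near 0.5 was added right after compound to cells cultured 4 h from seeding (1,000 cells/well). Luciferase activity was determined 44 h later, 15 min after substrate addition at RT.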
# Active calls of the source: *; i = inactive; ? = inconclusive; · = no result given; + = active, no number; ! = repeats disagree; [ ] = dose if it differs, or a comment. The list is not random: actives were taken first. Their share in the collection is about 21%. Unless noted, the call rests on the fitted dose curve; in most records, active means well fitted curve in the direction sought with a large enough effect; inconclusive means small, poorly fitted or top-dose-only effect, or another doubt; inactive means no such curve, though single readings can be large; an effect the other way counts as inactive or inconclusive.
SMILES,CHX counter,Shiga toxin inh,Pf growth 48h,AMA1-RON2 inh,Pf growth 96h,HCV inhibitor
Cc1ccc(S(=O)(=O)NNC(=O)c2cc(C)cs2)cc1,-0.6,-2.7,28.3%,7.3%,28.5%,15.8%
COc1ccc(-c2nnc(SCc3nc4ccccc4c(=O)[nH]3)o2)cc1,41.1*,62.8*,116.8%,-6.6%,108.1%,-8.0%
O=[N+]([O-])c1ccc(/C=N/Nc2nc(N3CCCCCC3)nc(N3CCCCCC3)n2)o1,-2.5,-5.9,5.22µM*,-18.2%,?,?
CNC(=O)/C(C#N)=C/c1ccc(-c2ccc(OC)cc2[N+](=O)[O-])o1,56.4*,26.5*,?,-25.7%,?,12.5%
COc1ccc2cc3cc(C(=O)Nc4ccc5c(c4)OCO5)oc3nc2c1,9.2,-3.5,?,-16.0%,?,-18.9%
Clc1ccccc1Oc1cnc2ccccc2n1,16.1,21.6,2.62µM*,27.4%,-21.4%,7.2%
COc1cc(Cl)ccc1OCc1cc(C(=O)N2CCN(C)C(=O)[C@@H]2C)no1,·,·,·,-4.3%,·,·
Cc1ccc(S(=O)(=O)N2C[C@H]3C(=O)C[C@@H](c4ccccc4)N(S(C)(=O)=O)[C@H]3C[C@H]2c2ccccc2)cc1,·,·,·,-4.9%,·,·
CCOC(=O)C1(c2ccccc2)CCN(CCC(C#N)(c2ccccc2)c2ccccc2)CC1,·,·,1.9µM*,-20.1%,1.9µM*,-57.8%
C[C@@H](C(=O)Nc1ccc2ccccc2c1)[C@H]1C[C@]1(C)[C@H](NC(=O)c1cnccn1)c1ccccc1,-1.3,-14.4,2.94µM*,-3.1%,1.47µM*,?
CCCc1cc(N2CCOCC2)n2ncc(-c3ccccc3)c2n1,38.6*,57.8*,29.0%,53.1%,37.8%,?
CCOC(=O)c1ccccc1NC(=O)/C=C/C(=O)O,4.4,0.5,-0.7%,13.4%,35.6%,14.6%
Cc1ccc(C(=O)Nc2cccc(C(=O)NCc3ccco3)c2)cc1,19.3*,34.5*,48.0%,-1.0%,-25.5%,?
COc1ccc(OC)c(-c2cc(C(=O)Nc3cc(C)n(Cc4ccc(Cl)cc4)n3)no2)c1,-2.8,-3.1,2.08µM*,4.3%,0.0%,11.2µM*
CC(C)CN1CCN(Cc2cccc3nccnc23)CC1CCO (stereo unspecified),-0.9,-6.6,-8.8%,7.2%,16.1%,-1.3%
CN(C)c1cc[n+](CC(=O)Nc2ccc(Cl)cc2)cc1,-1.1,5.8,0.0828µM*,10.1%,?,-20.3%
Cc1ccc(NC(=O)/C(C#N)=C/c2ccc(C)s2)c(C)c1,40.0*,53.2,·,9.3%,4.5%,3.2%
CCCn1c(Nc2ccccc2)nc2ccccc21,-1.0,-3.7,-4.0%,5.6%,·,16.6%
COc1ccc2oc(=O)c(C(=O)N3CCN(C(=O)c4ccccc4)CC3)cc2c1,-2.6,-10.4,3.3%,0.2%,?,5.8%
O=[N+]([O-])c1ccc(C[n+]2cccc(O)c2)cc1,·,·,22.4%,1.9%,50.5%,2.0%
COc1ccccc1NS(=O)(=O)c1ccc(C)c(C(N)=O)c1,-0.8,-4.7,16.1%,10.8%,5.22µM*,-3.4%
O=C(Nc1ccc(F)cc1)c1ccc(CN2CCc3ccccc3C2)cc1,-2.5,7.1,-29.9%,-2.5%,?,5.62µM*
NS(=O)(=O)c1ccc(NC(=O)c2cc(-c3cccs3)nc3ccccc23)cc1,-3.3,-17.5,26.1%,-7.5%[2.32 µM],0.415µM*,?
CC(C)CNC(=O)c1cc(-c2ccco2)on1,35.3*,+,273.0%,13.9%,18.3%,-18.5%
CN(Cc1ccccc1)C(=O)c1ccc(NC(=O)C2=CSCCO2)cc1,48.2*,43.6*,3.5%,-2.5%,?,-5.6%
CC(=O)c1cc(CN2CCC(C(=O)Nc3ccc(-n4nc(C)cc4C)cc3)CC2)cs1,·,·,·,1.9%,·,-29.7%
COc1ccccc1C(=O)NCc1ccc(-c2nc3ccccc3s2)cc1,40.6*,57.6*,166.9%,4.4%,-27.2%,15.8%
COCCCN(C(=O)CCSc1ccc(F)cc1)c1c(N)n(Cc2ccccc2)c(=O)[nH]c1=O,·,·,11.7µM*,2.4%,?,-16.4%
